Holding throughout (test): NCI-60 one-dose screen, 48 h (100 = growth as untreated, 0 = no growth, -100 = all killed)
Common to all, as to settings: 10 µM unless noted

Assay [1] has as its system DU-145 prostate.
In assay [2] the test system is K-562 leukemia.
Assay [3] concerns MALME-3M melanoma.
Assay [4] has as its system MDA-MB-231 breast.
Assay [5] relates to RXF 393 renal.
The subject of assay [6] is SF-268 CNS.
Assay [7] concerns SF-295 CNS.
In assay [8] the test system is SF-539 CNS.
In assay [9] the test system is UACC-257 melanoma.
For assay [10], the system named is M14 melanoma.

Each structure is given as a SMILES string. Compounds without any hit were thinned out: in the full panel of roughly 83,000, 20% have a hit.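 48-hour exposure, single concentration, 96-well plates; percent growth endpoint where 0 means no net growth. Active: below 10.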 Values without a mark were called inactive. Active and inactive are the calls of the source.

`Cc1ccc2c(n1)C(=O)c1[nH]c3ccccc3c1C2=O`: the growth was -86.1% (active) in assay [1]; 44.9% in assay [2]; -80.4% (active) in assay [3]; 32.1% in [4]; 62.7% in assay [5]; 66.3% in assay [6]. The growth in assay [7] is 0.15% (active); in assay [8] it was 43%; in assay [9] it was 13.7%; in assay [10] it was -39.9% (active).
`CCOC(=O)c1cnc2ccccc2c1Cl`: the growth was 98.3% in assay [1]; 116% in assay [2]; 126% in [3]; 85.4% in assay [4]; 127% in assay [5]; 99.5% in assay [6]. In addition, the growth in assay [7] is 107%; in assay [8], 85.9%; in [9] it was 109%; in assay [10], 92.2%.
Turning to `C=CC(=O)NCc1ccc(Nc2nccc(-c3ccc(N4CCCC4)c(C#N)c3)n2)cc1`, the growth is 46.3% in assay [1]; 21% in assay [2]; 44.9% in assay [3]; 75.6% in assay [4]; -1.91% (active) in [5]; 49.7% in assay [6]. The growth was 22.9% in assay [7], 28% in [8], 39.8% in assay [9] and 36.1% in [10].
On to `CN1CCN(c2ccc(C(=O)Nc3cccc(C#Cc4cccc5[nH]nc(N)c45)c3)cc2C(F)(F)F)CC1`, for which the growth is -20.3% (active) in assay [1]; -36.9% (active) in assay [2]; -66.3% (active) in assay [3]; -72.2% (active) in assay [4]; -25.4% (active) in [5]; -1.07% (active) in assay [6]. For the same compound, the growth was -58.5% (active) in assay [7], -82.7% (active) in assay [8], -67.1% (active) in [9] and -69.5% (active) in assay [10].
Turning to `COc1ccc2c(O)c(/C=C3\N=Nc4ncccc43)oc2c1C[C@H]1CCNC[C@H]1F`, the growth in assay [1] was 7.19% (active); in [2], 1.73% (active); in assay [3], -21.6% (active); in assay [4] it was -6.95% (active); in assay [5], -44.4% (active); in assay [6], -5.68% (active). The growth is 18.9% in assay [7], -29.9% (active) in assay [8], -6.32% (active) in assay [9] and -40.9% (active) in [10].
`COC(=O)c1cc(-c2ccc(OC)cc2)[nH]c1N/N=C/c1c(Cl)cccc1Cl`: the growth in assay [1] is -26.2% (active); in assay [2] it was 0.823% (active); in assay [3], 24.7%; in assay [4], 7.56% (active); in [5], -44.2% (active); in assay [6], 13.8%. For the same compound, the growth is -28.2% (active) in assay [7], -38.8% (active) in assay [8], 14.2% in assay [9] and -59.3% (active) in [10].
Turning to `COc1ccc(C(=S)N2CCN(c3ccccc3Cl)CC2)cc1OC`, the growth in [1] is 111%; in assay [2], 106%; in [3], 90.8%; in [4] it was 102%; in assay [5] it was 111%; in assay [6], 99.4%. Also, the growth is 91.7% in assay [7], 99.4% in assay [8], 104% in [9] and 92.8% in [10].
As to `O=C1/C(=C\c2cn(-c3ccccc3)nc2-c2ccc(-c3cccs3)cc2)CCc2ccccc21`, the growth in assay [1] was 85.8%; in assay [2], 17.6%; in assay [3] it was 65.4%; in [4], 67.5%; in assay [5], 58.1%; in assay [6] it was 70.5%. The growth is 54.8% in assay [7], 72% in assay [8], 83.3% in [9] and 39.1% in assay [10].
With `Cc1ccc(-n2c(=S)[nH]c3sc4c(c3c2=O)CCC(=O)C4)cc1`, the growth in assay [1] is 37.8%; in assay [2] it was 17%; in assay [3], 50.9%; in [4] it was 54.6%; in assay [5], 23.8%; in [6] it was 48.2%. The growth in assay [7] was 47.9%; in assay [8] it was 11.8%; in assay [9], 54.5%; in [10] it was 25.9%.
Take `COC(=O)c1c2c(c[n+]([O-])c1C)C(=O)C(NCc1ccccc1)=CC2=O`: the growth in assay [1] was -87.1% (active); in assay [2], 1.41% (active); in assay [3], -93.4% (active); in assay [4] it was -3.95% (active); in [5], -26% (active); in assay [6], -13.9% (active). Further, the growth is -45.3% (active) in assay [7], -71.7% (active) in assay [8], -81.5% (active) in assay [9] and -77.8% (active) in [10].
For `O=C1c2cccc(NCCN=Cc3cc(O)ccc3O)c2C(=O)c2c(NCCN=Cc3cc(O)ccc3O)cccc21`, the growth in [1] is -68.5% (active); in [2] it was -94.8% (active); in [3] it was -24.6% (active); in assay [4], -41% (active); in [5] it was -34.2% (active); in [6], -34.9% (active). Further, the growth was -23.6% (active) in assay [7], -8.67% (active) in assay [8], 57.9% in assay [9] and -4.47% (active) in assay [10].
As to `CCN(C(=O)N1CCN(c2cc3c(cc2F)c(=O)c(C(=O)O)cn3C2CC2)CC1)c1nc(-c2ccc(Cl)cc2)cs1`, the growth is 23.5% in [1]; 12.7% in [2]; 6.66% (active) in [3]; -21.5% (active) in [4]; 18.2% in [5]; 21.8% in [6]. Moreover, the growth was -0.18% (active) in assay [7], 11.8% in assay [8], 12.9% in assay [9] and 23% in [10].
As to `CCc1ccc(Oc2cn[nH]c2-c2ccc(OCCc3ccc(F)cc3)cc2O)cc1`, the growth in assay [1] is 90.5%; in assay [2], 100%; in [3] it was 95.1%; in [4], 85%; in assay [5] it was 111%; in assay [6], 88.9%. The growth was 99.2% in assay [7], 106% in assay [8], 93.3% in assay [9] and 83.1% in assay [10].
In the case of `Cc1cc2c(O)c(-c3cc(Cl)ccc3Cl)c3sc(=O)oc3c2cc1C`, the growth in assay [1] is 69.5%; in assay [2], 28.3%; in assay [3], 100%; in [4], 77.3%; in [5] it was 86%; in [6], 65%. For the same compound, the growth in [7] was 72.5%; in assay [8], 89.9%; in [9], 60.8%; in assay [10] it was 81.1%.
With `CN1CCN(C(=O)c2ccc(NC(=O)Nc3ccc(-c4nc(N5CCOCC5)c5cccn5n4)cc3)cc2)CC1`, the growth in assay [1] is 7.11% (active); in assay [2] it was 15.3%; in assay [3] it was -37% (active); in assay [4], 2.25% (active); in [5] it was -39.5% (active); in assay [6], 4.85% (active). Moreover, the growth in assay [7] was -43.6% (active); in [8], -40.1% (active); in assay [9], -21.3% (active); in assay [10] it was -22% (active).
In the case of `Cc1ccccc1/C=C1\CN(C(=O)OC(C)(C)C)C/C(=C\c2ccccc2C)C1=O`, the growth is 9.09% (active) in assay [1]; 5.76% (active) in [2]; 73.7% in assay [3]; 42.7% in assay [4]; 61.1% in assay [5]; 2.68% (active) in assay [6]. Moreover, the growth was 24.6% in [7], 31.2% in assay [8], 74.3% in [9] and 30.7% in [10].
As to `COc1ccc(-c2cc(-c3ccc(Cl)cc3)c(C#N)c(=O)n2CCCCC(=O)Nc2ccccc2N)cc1`, the growth in assay [1] is 59.9%; in assay [2], 24.8%; in [3] it was 59.3%; in assay [4], 39.3%; in [5], 14.2%; in assay [6], 65.5%. Besides, the growth is -14.5% (active) in [7], 73.9% in [8], 44.7% in assay [9] and -7.3% (active) in assay [10].
As for `COC(=O)[C@]1(C)CCC[C@]2(C)[C@H]3C[C@H]4C(C(C)C)=C[C@]3(CC[C@H]21)[C@H]1[C@@H]4[C@@H](OCCC#N)CC[C@@H]1OCCC#N`, the growth in assay [1] is 57%; in assay [2], 26.8%; in assay [3] it was 61.9%; in assay [4], 47.3%; in assay [5] it was -10.5% (active); in assay [6], 47.9%. Moreover, the growth in [7] was 30%; in assay [8], 59.7%; in [9], 37.8%; in assay [10], 40.7%.
With `CCc1nc2c(=O)[nH]cnc2o1`, the growth in assay [1] was 112%; in assay [2] it was 104%; in assay [3], 83.1%; in assay [4], 117%; in [5], 102%; in assay [6], 103%. For the same compound, the growth is 110% in [7], 94.8% in assay [8], 107% in assay [9] and 103% in assay [10].
As to `C=CCn1c(SCC(=O)Nc2ccc(C(=O)/C=C/c3ccc(Cl)cc3)cc2)nnc1-c1cc(-c2ccc(S(N)(=O)=O)cc2)nc2ccccc12`, the growth in [1] was 104%; in [2] it was 71.1%; in assay [3] it was 93.3%; in [4], 90%; in assay [5], 80.2%; in [6], 74.8%. The growth in [7] was 97.5%; in [8] it was 87%; in [9], 99.8%; in [10] it was 92.2%.
For the compound `C/C(=N/O)c1ccc(F)cc1`, the growth was 5.59% (active) in assay [1]; 92.7% in [2]; 130% in assay [3]; 88% in assay [4]; 64.1% in assay [5]; 102% in assay [6]. Also, the growth in [7] was 75%; in [8], 119%; in assay [9] it was 95.3%; in assay [10], 94.9%.
Regarding `O=C(O)c1[nH]c(=O)[nH]c(=O)c1[N+](=O)[O-]`, the growth in assay [1] is 134%; in assay [2], 89.7%; in assay [3] it was 124%; in assay [4], 110%; in [5], 113%; in assay [6], 117%. The growth was 104% in assay [7], 103% in [8], 97.7% in [9] and 110% in assay [10].
For `COc1cc2oc(-c3cccc(NC(=O)c4cccc(Br)c4)c3)cc(=O)c2c(OC)c1OC`, the growth is 54.4% in assay [1]; 25.8% in [2]; 53% in assay [3]; 63.5% in assay [4]; 54.9% in [5]; 59.7% in [6]. Also, the growth in assay [7] was 40.9%; in [8] it was 69%; in assay [9] it was 83.8%; in [10], 59%.
With `Cc1ccc(C2=Nc3c(N)ncnc3NC(c3ccc4c(c3)OCO4)C2)cc1` (stereo not given), the growth in assay [1] is 98%; in assay [2], 14.8%; in assay [3], 51.8%; in assay [4] it was 61.3%; in assay [5], 59.4%; in [6] it was 72.9%. For the same compound, the growth was 40.8% in assay [7], 67.7% in [8], 96.2% in assay [9] and 39% in assay [10].
Regarding `Cc1ccc(-c2nn(-c3ccccc3)cc2C=C2C(=O)ON=C2C(C)C)cc1`, the growth is 88.1% in assay [1]; 34.2% in [2]; 85.2% in assay [3]; 97.3% in assay [4]; 89.9% in assay [5]; 94.8% in [6]. Besides, the growth in assay [7] is 96.8%; in assay [8] it was 83.6%; in [9] it was 96.4%; in assay [10] it was 65.8%.

The values are drawn from PubChem BioAssay (NCI).
